Bioassay records: PubChem BioAssay, National Center for Advancing Translational Sciences (NCATS)
MCF10A rereplic – induces DNA re-replication in MCF 10a normal breast cells; Potency, µM (highest dose often 46.1 µM), without a hit: at the top dose activity, positive = re-replication, actives largely listed as activators; MCF 10A DNA re-replication, Hoechst nuclear intensity, 48 h; hit rate 2.9% among 350,000; further: % of control where 0% means no effect; nearly all actives have a fitted effect of over 50% in size
RORg inh – ROR gamma (mouse) transcription inhibition; P51450; Drosophila S2 Gal4-RORgamma UAS-luciferase reporter, 20 h; Potency, µM (doses to about 53.6 µM), without a hit: top-dose activity change, negative = inhibition, hits mostly inhibitors; hit rate 5.4% among 310,000; AID 2551; further: on the % scale 0 is the no-effect control and ±100 the full control effect; nearly all actives have a fitted effect of over 60% in size
Target sequence (P51450 whole entry, looked up, the tested form may be a part): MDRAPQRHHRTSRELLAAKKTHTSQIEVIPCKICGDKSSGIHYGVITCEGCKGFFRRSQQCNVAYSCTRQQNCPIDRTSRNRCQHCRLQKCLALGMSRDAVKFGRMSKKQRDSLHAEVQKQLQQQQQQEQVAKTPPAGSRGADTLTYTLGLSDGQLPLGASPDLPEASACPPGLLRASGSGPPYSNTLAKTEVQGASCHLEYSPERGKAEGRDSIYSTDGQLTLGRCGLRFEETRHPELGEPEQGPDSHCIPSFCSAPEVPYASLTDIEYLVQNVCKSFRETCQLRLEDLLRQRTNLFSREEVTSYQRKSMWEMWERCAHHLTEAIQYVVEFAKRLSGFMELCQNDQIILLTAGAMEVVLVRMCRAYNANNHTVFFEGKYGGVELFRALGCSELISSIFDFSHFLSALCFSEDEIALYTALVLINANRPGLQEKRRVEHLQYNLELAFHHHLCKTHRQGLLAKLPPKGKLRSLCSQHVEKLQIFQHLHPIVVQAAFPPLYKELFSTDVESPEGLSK
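Stable Schneider cell line, Gal4 DNA-binding domain fused to ROR gamma, UAS-luciferase. Cmpd 1 hr RT → CuSO4 700 uM final → 20 hr RT → luciferase reagent 10 min → luminescence.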
VP16 counter – inhibits Gal4-VP16 luciferase reporter, ROR gamma counter-screen; Drosophila S2 Gal4-VP16 UAS-luciferase, luminescence, 20 h; Potency, µM (highest dose often 53.6 µM), inactives show at the highest dose activity, negative = inhibition, hits mostly inhibitors; hit rate 3.5% among 310,000; AID 2546;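 further: Gal4-VP16 expression switched on by copper sulfate through the metallothionein promoter; on the % scale 0 is the no-effect control and ±100 the full control effect; nearly all actives have a fitted effect of over 50% in size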
SW480 rereplic – induces DNA re-replication in SW480 colon adenocarcinoma cells; SW480 DNA re-replication, Hoechst DNA content imaging, 48 h; Potency, µM (doses to about 46.1 µM), inactives show at the highest dose re-replication activation, hits mostly activators; hit rate 1.8% among 340,000; AID 624297; further: % of control where 0% means no effect; nearly all actives have a fitted effect of over 55% in size
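250 cells/well; 23 nL cpd via pin tool; 48 hr, 37 C, 5% CO2; Hoechst 40 min; imager read of total nuclear intensity, ex 405/em 500-530 nm.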
ELG1 repair inh – ELG1-dependent DNA repair inhibition. HEK293T ELG1-luciferase reporter, luminescence, 16 h; DNA damage induced by 5-fluorouridine. Potency, µM (highest dose often 46.1 µM), inactives show at the highest dose activity change, negative = inhibition, usual class: inhibitors. hit rate 2.3% among 330,000; further: on the % scale 0 is the no-effect control and ±100 the full control effect; nearly all actives have a fitted effect of over 55% in size
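HEK293T cells expressing luciferase-tagged ELG1 (2,000/well) received 5-Fluorouridine plus compound or DMSO for 16 hr at 37 °C. Luciferase was read by ONE-Glo luminescence after 30 min at room temperature.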
Starred values were filed as active, the others as inactive; u = inconclusive; x = no result shown; [ ] = dose if it differs, or a comment. Compounds with a hit are over-represented: about 10% of the library has one in this group of screens. The call rests on the fitted dose curve; in most records, active means well fitted curve in the direction sought with a large enough effect; inconclusive means small, poorly fitted or top-dose-only effect, or another doubt; inactive means no such curve, though single readings can be large; an effect the other way counts as inactive or inconclusive. Potency means the concentration at half of the fitted maximal effect.

SMILES	MCF10A rereplic	RORg inh	VP16 counter	SW480 rereplic	ELG1 repair inh
COc1cc(C2c3cc4c(cc3CC3COC(=O)C32)OCO4)cc(OC)c1OC (configuration not stated)	6.51µM*	x	x	u	8.2%
COc1ccc(C2SCC(=O)Nc3c2c(=O)[nH]n3C2CCCCCC2)cc1OC (configuration not stated)	-1.9%	0.0%	-5.5%	-5.3%	u
Cc1sc2ncnc(SCC(=O)Nc3ccc(S(=O)(=O)N4CCOCC4)cc3)c2c1C	13.3%	x	x	5.2%	u
Cc1cccc(-n2c(O)c(/C=N/NC(=O)c3ccncc3)c(=O)[nH]c2=O)c1	u	35.5µM*	-10.3%	u	1.1%
CCN(CC)c1ccc(NC(=O)c2cccc(C)c2)cc1S(=O)(=O)Nc1ccccc1OC	0.5%	23.0%	-4.3%	x	u
O=C(O)c1cc([N+](=O)[O-])cc([N+](=O)[O-])c1O	x	-6.8%	0.7%	x	x
O=C(Cl)/C=C/C(=O)Cl	x	15.6%	-4.2%	x	x
COc1cc2[nH]c(=S)n(-c3ccccc3)c(=O)c2cc1OC	-10.7%	3.98µM*	-29.9%	-12.0%	-5.9%
NC1=C(Br)C(=O)c2ccccc2C1=O	u	u	u	-58.6%	23.1µM*
O=C1C(=O)c2ccccc2-c2ccccc21	u	2µM*	3.16µM*	u	7.31µM*
Cc1cccc(N=Nc2ccc(N(C)C)cc2)c1	-9.3%	7.94µM*	12.6µM*	1.6%	u
Cc1cc(C)c(C(=O)CN2CCOCC2)c(C)c1	8.2µM*	-44.1%	u	9.2µM*	-0.5%
CC1=CC(c2ccccc2)NC(=S)N1 (configuration not stated)	5.0%	11.2µM*	u	x	7.2%
CN(CCc1ccc(Cl)c(Cl)c1)[C@H]1CCCC[C@H]1N1CCCC1	x	-26.2%	5.0%	x	x
CC(=O)C(O)C(c1ccccc1)c1c(O)c2ccccc2oc1=O (configuration not stated)	x	2.4%	-2.2%	x	x
C=CC=O	x	-5.2%	-22.4%	x	x
COc1ccc(C2NCc3ccc4c(c3-n3cccc32)OCO4)cc1O (configuration not stated)	4.11µM*	0.3%	u	3.26µM*	-13.7%
Cc1cccn2c(=O)c3c(nc12)N1CCc2ccccc2C1C1(C3)C(=O)NC(=O)N(C)C1=O (configuration not stated)	-4.6%	22.4%	-1.1%	-2.1%	13µM*
Cc1nc2ccc(Nc3nc4cc(S(=O)(=O)N5CCOCC5)ccc4o3)cc2s1	u	-1.4%	-0.8%	18.4µM*	-1.1%
O=C1NC(=O)C(CCc2ccncc2)(Cc2cccc(Cl)c2Cl)C(=O)N1c1ccc(Br)cc1 (configuration not stated)	4.61µM*	40.2%	-22.9%	11.6µM*	16.4µM*
CC(=O)Oc1ccc(/C=C/c2cc(OC(C)=O)cc(OC(C)=O)c2)cc1	x	3.98µM*	u	x	x
CNC1C2CN3CCC(O2)C13 (configuration not stated)	x	-4.1%	-9.2%	x	x
C[C@]12CCC3C(CC[C@]4(O)CC(O)CC[C@@]34C=O)[C@]1(O)CCC2C1=CC(=O)OC1 (some centres not stated)	x	-0.2%	-16.6%	x	x
CC(C)(O)/C=C/C(=O)C(C)(O)C1C(O)CC2(C)C3CC=C4C(C=C(O)C(=O)C4(C)C)C3(C)C(=O)CC12C (configuration not stated)	2.91µM*	x	x	u	x
Clc1ccc(C(c2ccc(Cl)cc2)C(Cl)Cl)cc1	x	35.3%	0.8%	x	x
SMILES	MCF10A rereplic	RORg inh	VP16 counter	SW480 rereplic	ELG1 repair inh
CC/C(CC(c1ccccc1)c1c(O)c2ccccc2oc1=O)=N\NC(N)=S (configuration not stated)	u	10µM*	u	22.3%	-5.0%
CN1CC[C@@]2(c3cccc(O)c3)Cc3nc4ccccc4cc3C[C@H]2C1	x	-17.0%	-10.6%	x	x
O=C(O)c1ccc(-c2ccc3cc(C45CC6CC(CC(C6)C4)C5)c(O)cc3c2)cc1	x	u	11.2µM*	x	x
CC(C)CC(NS(=O)(=O)c1ccc2c(c1)oc(=O)n2C)C(=O)N1CC=C(c2ccccc2)CC1 (configuration not stated)	-6.3%	u	3.0%	-4.8%	u
Cc1ccc(-c2cc(-c3ccc(C)cc3)[n+](-c3ccc(C(=O)O)cc3)c(-c3ccc(C)cc3)c2)cc1	u	x	x	1.4%	13.1%
CC(=O)O[C@H]1C[C@@H]2OC3C=C(C)CCC3(C)[C@@]1(C)[C@@]21CO1 (some centres not stated)	1.03µM*	x	x	9.2µM*	x
NC(=O)C[N+]1(CC#CC(O)(c2ccccc2)c2ccccc2)CCCC1	u	-0.1%	7.6%	-2.6%	15.9%
CN(C)c1ccc(/C=C/C=C2/C(=O)NC(=O)N(c3ccccc3)C2=O)cc1	u	u	-3.8%	u	u
CCOP(=S)(OCC)Oc1cc(C)nc(N(CC)CC)n1	x	0.3%	-0.2%	x	x
COc1ccc(-n2c(/C=C/c3ccc(O)c(O)c3)nc3ccccc3c2=O)cc1	u	-6.0%	-5.6%	u	18.3µM*
O=C(N/N=C/c1c(O)n(-c2ccccc2)c(=O)[nH]c1=O)c1ccncc1	15.8%	-6.6%	-4.6%	-1.5%	7.8%
COc1ccc(OCCn2cc(/C=C(\C#N)C(=O)NCc3ccco3)c3ccccc32)cc1	u	-41.3%	3.55µM*	u	-1.4%
Cc1ccc(N2C(=O)NC(=O)/C(=C\c3ccoc3)C2=O)cc1	u	-2.2%	-8.6%	25.3%	-6.8%
COc1ccc(NC(=O)CCOc2cc(C)ccc2C)cc1S(=O)(=O)N1CCCCC1	u	x	x	0.9%	23.1µM*
O=C1C=CC[C@@H]2[C@H]3CCCN4CCC[C@@H](CN12)[C@@H]34	x	-13.2%	-2.3%	x	x
COc1cc(C2c3cc4c(c(O)c3CC3COC(=O)C32)OCO4)cc(OC)c1OC (configuration not stated)	u	-29.8%	-6.7%	0.0517µM*	x
O=C(Cn1cc(C(=O)c2ccccc2)c2ccccc21)NCc1ccco1	u	12.4%	-0.6%	u	u
O=C(Cc1coc2cc3c(cc12)CCC3)OCC(=O)N1CCCC1=O	-0.1%	-30.5%	u	0.9%	-5.6%
C[C@@H](Cc1cccc(C(F)(F)F)c1)NCCCc1ccccc1	x	22.4µM*	-11.0%	x	x
[CH3][Hg][Cl]	x	0.891µM*	0.708µM*	x	x
CC(=O)O[C@@H]1/C=C/[C@](C)(O)C[C@@H](C)C/C=C/[C@H]2[C@H](O)C(C)=C(C)[C@H]3[C@H](Cc4ccccc4)NC(=O)[C@@]123	u	x	x	18.4µM*	x
Cc1ccc(C[n+]2c(-c3ccc(C)cc3)cc(-c3ccc(C)cc3)cc2-c2ccc(C)cc2)cc1	23.1µM*	x	x	u	u
CSCC[C@H](NC(=O)[C@@H](NC(=O)CNC(=O)[C@H](CC(=O)O)NC(=O)[C@H](CCSC)NC(=O)[C@@H](N)Cc1ccc(O)cc1)[C@@H](C)O)C(=O)N[C@@H](CO)C(=O)N[C@@H](CCC(N)=O)C(=O)N[C@H](C(=O)O)C(C)C	x	3.8%	0.9%	x	x
